Measurements: PubChem BioAssay (EPA / NIEHS)
Calls of active or inactive are those of the source. Rule for the calls: active = hit-call score of the fitted dose curve at least 0.9, where 1 is the maximum; inactive = score below 0.9.

What was measured:
[1] = biological target: Nuclear respiratory factor 1 (Homo sapiens) (UniProt Q16656); test: ATG_NRF1_CIS: Attagene CIS-FACTORIAL HepG2 Assay for human Nuclear Respiratory Factor 1 (NRF1) Orphan Gene (AID 2282987); details: HepG2 NRF1 cis-element reporter, Attagene multiplex; actives raise or lower the signal
Procedure, shortened: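 Fluorescence intensity of labelled reporter cDNA fragments, resolved by capillary electrophoresis, served as readout for NRF1 cis-element activity. Transiently transfected HepG2 cells were dosed for 24 hours; activity in either direction was fitted against DMSO negative control.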

[2] = ATG_NFI_CIS: Attagene CIS-FACTORIAL HepG2 Assay for human Nuclear Factor I (NFI) (AID 2282989); details: HepG2 cis-regulatory reporter, NFI response element transcription; actives raise or lower the signal
Procedure, shortened: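 Transient MRTU transfection of HepG2 → 24 h chemical dosing → total RNA, oligo(dT) RT → PCR, 6-FAM primer extension, HpaI cut → capillary electrophoresis. Endpoint fitted bidirectionally relative to DMSO.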

[3] = biological target: Myc proto-oncogene protein (Homo sapiens) (UniProt P01106); test: ATG_Myc_CIS: Attagene CIS-FACTORIAL HepG2 Assay for human Myelocytomatosis (Myc) Proto-Oncogene Transcription Factor (AID 2282990); details: HepG2, Attagene cis-reporter transcription factor activity; actives raise or lower the signal
Procedure, shortened: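 Transiently transfected HepG2 cells bearing cis-promoter reporter units for endogenous transcription factors; 24 h exposure. Reporter mRNA measured by RT-PCR, 6-FAM primer extension, HpaI cut and capillary electrophoresis; bidirectional fit relative to DMSO.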

[4] = ATG_Oct_MLP_CIS: Attagene CIS-FACTORIAL HepG2 Assay for human Octamer-Binding Transcription Factor (Oct) (AID 2282993); details: HepG2 Attagene cis-factorial Oct reporter, mRNA; actives raise or lower the signal
Procedure, shortened: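 Transient MRTU transfection of HepG2 → 24 h compound treatment → RNA isolation, reverse transcription, PCR → 6-FAM primer extension, HpaI digest → capillary electrophoresis. Activity fitted both directions against DMSO.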

[5] = biological target: Cellular tumor antigen p53 (Homo sapiens) (UniProt P04637); test: ATG_p53_CIS: Attagene CIS-FACTORIAL HepG2 Assay for human p53 Transcription Factor (AID 2282994); details: HepG2 p53 cis-element reporter, Attagene mRNA; actives raise or lower the signal
Procedure, shortened: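 Read-out: reporter mRNA by RT-PCR plus capillary electrophoresis with fluorescence detection. Human HepG2 liver cells carried transfected multi-reporter cis-element constructs, dosed 24 h. Gain or loss of signal fitted bidirectionally against DMSO control.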

[6] = ATG_NRF2_ARE_CIS: Attagene CIS-FACTORIAL HepG2 Assay for human Nuclear Factor Erythroid 2 Related Factor 2 (NFR2) response to Antioxidant Response Elements (ARE) (AID 2282992); details: HepG2 Attagene ARE/NRF2 reporter, transcription factor activity; actives raise or lower the signal;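 for AC50: reporter mRNA level measured by RT-PCR and capillary electrophoresis fluorescence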
Procedure, shortened: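 Readout: reporter mRNA quantified by RT-PCR plus FAM-labelled primer extension, HpaI digestion and capillary electrophoresis, 24 h after dosing transfected HepG2 cells. Gain or loss of signal is fitted bidirectionally against DMSO baseline.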

[7] = BSK_3C_TissueFactor: BioMAP Diversity Plus: 3C Assay for Tissue Factor Biomarker Activity (AID 2282997); details: BioMAP 3C HUVEC, tissue factor biomarker readout; actives raise or lower the signal
Procedure, shortened: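 Cells used were primary human umbilical vein endothelial cells. They were dosed with chemical, and after 24 h Tissue Factor was quantified by ELISA. Curves were fitted bidirectionally with DMSO as baseline.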

[8] = BSK_3C_VCAM1: BioMAP Diversity Plus: 3C Assay for Vascular cell adhesion molecule 1 (VCAM1) Biomarker Activity (AID 2282999); details: BioMAP 3C HUVEC, VCAM1 ELISA, cytokine-stimulated; actives raise or lower the signal
Procedure, shortened: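 HUVEC primary cells, 24 h compound exposure; VCAM-1 by ELISA; gain/loss of signal fitted bidirectionally vs DMSO baseline.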

[9] = BSK_3C_uPAR: BioMAP Diversity Plus: 3C Assay for Urokinase-type plasminogen activator receptor (uPAR) Biomarker Activity (AID 2282998); details: BioMAP 3C HUVEC, uPAR biomarker ELISA; actives raise or lower the signal
Procedure, shortened: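 ELISA readout of uPAR on human vascular endothelium (umbilical vein primary cells), taken 24 h after chemical dosing. Increases and decreases are both fitted relative to DMSO vehicle.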

Measured: AC50

Sequence of Cellular tumor antigen p53 (Homo sapiens) (P04637 whole entry, looked up): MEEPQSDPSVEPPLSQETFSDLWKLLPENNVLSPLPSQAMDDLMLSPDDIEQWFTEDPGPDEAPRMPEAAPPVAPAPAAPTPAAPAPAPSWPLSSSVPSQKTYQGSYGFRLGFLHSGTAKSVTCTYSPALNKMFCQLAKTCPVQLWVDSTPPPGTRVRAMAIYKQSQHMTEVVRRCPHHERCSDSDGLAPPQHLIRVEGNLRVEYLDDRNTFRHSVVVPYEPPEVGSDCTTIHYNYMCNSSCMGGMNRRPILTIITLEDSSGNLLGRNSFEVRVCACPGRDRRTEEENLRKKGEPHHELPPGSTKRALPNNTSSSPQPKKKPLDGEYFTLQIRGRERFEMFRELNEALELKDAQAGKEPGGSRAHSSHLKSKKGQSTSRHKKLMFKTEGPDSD
Sequence of Myc proto-oncogene protein (Homo sapiens) (P01106 whole entry, looked up): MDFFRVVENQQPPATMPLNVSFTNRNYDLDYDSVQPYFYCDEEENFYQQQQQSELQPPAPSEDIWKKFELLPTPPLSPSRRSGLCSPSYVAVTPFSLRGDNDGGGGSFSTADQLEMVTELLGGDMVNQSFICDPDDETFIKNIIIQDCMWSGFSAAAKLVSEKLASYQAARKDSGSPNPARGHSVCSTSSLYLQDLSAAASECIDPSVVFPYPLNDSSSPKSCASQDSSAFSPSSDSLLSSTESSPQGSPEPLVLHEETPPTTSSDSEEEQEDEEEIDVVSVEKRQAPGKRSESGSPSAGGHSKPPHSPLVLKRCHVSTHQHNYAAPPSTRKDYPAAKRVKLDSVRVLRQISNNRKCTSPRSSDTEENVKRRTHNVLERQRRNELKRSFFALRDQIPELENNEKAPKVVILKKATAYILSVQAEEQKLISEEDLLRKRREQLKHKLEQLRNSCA
Sequence of Nuclear respiratory factor 1 (Homo sapiens) (Q16656 whole entry, looked up, the tested form may be a part): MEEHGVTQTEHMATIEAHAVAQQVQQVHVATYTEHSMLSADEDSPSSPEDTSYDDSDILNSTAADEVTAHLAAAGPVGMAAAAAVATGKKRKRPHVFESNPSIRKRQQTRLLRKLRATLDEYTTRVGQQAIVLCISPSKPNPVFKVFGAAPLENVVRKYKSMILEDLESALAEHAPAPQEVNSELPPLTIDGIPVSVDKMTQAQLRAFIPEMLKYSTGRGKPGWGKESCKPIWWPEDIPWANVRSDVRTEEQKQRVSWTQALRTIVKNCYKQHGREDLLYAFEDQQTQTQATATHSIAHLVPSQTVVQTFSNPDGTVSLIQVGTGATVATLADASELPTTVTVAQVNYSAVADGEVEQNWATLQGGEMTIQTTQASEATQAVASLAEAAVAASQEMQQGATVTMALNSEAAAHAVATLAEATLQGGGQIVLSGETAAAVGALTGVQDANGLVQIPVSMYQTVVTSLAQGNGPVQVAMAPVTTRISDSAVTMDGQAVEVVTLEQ

CCCC(CC)c1ccccc1 (centres undefined)
active: [1] 158 µM | [2] 181 µM
inactive: [3] | [4] | [5]

C=Cc1cccc(C)c1
not listed: [7] | [8] | [9]
inactive: all other assays above

CC1=CC=C(C(C)C)CC1
active: [6] 152 µM
not listed: [9]
inactive: all other assays above

O=C(OCc1ccccc1)c1ccc(O)cc1
inactive: [1] | [2] | [3] | [5]
active: [6] 64.4 µM | [4] 125 µM

CCOC(=O)c1ccc(C)cc1
not listed: [7] | [8] | [9]
inactive: all other assays above

O=C(Oc1ccccc1)c1ccccc1C(=O)Oc1ccccc1
active: [6] 30.7 µM
not listed: [9]
inactive: all other assays above

O=C(O)CC(C(=O)O)S(=O)(=O)O (centres undefined)
not listed: [7] | [8] | [9]
inactive: all other assays above

c1ccc2c(c1)[nH]c1ccccc12
inactive: all assays above

C=CC(=O)OCC(C)OCC(C)OCC(C)OC(=O)C=C (centres undefined)
active: [6] 25.6 µM | [4] 29.5 µM | [5] 145 µM | [7] 11.6 µM | [8] 12.1 µM
inactive: [1] | [2] | [3]

CCCCCCCCCC(C)=O
not listed: [7] | [8] | [9]
inactive: all other assays above

CCCCCC1=CCCC1=O
active: [6] 55.8 µM
not listed: [5] | [9]
inactive: all other assays above

CCCCc1ccc(Cl)cc1
inactive: [1] | [2] | [3] | [4] | [5]

COc1ccc(-c2coc3cc(O)cc(O)c3c2=O)cc1
inactive: [2] | [3]
active: [1] 25.9 µM | [4] 39 µM

Nc1ccc(C(=O)OCCCOC(=O)c2ccc(N)cc2)cc1
inactive: [1] | [2] | [3] | [4] | [5]

C=CC(=O)OCCCCCCOC(=O)C=C
active: [6] 6.61 µM | [4] 26.2 µM | [5] 174 µM | [7] 3.97 µM | [8] 10.4 µM
inactive: [1] | [2] | [3]

C=C[Si](OCCOC)(OCCOC)OCCOC
not listed: [7] | [8] | [9]
inactive: all other assays above

CCOB(OCC)OCC
not listed: [7] | [8] | [9]
inactive: all other assays above

C=C[C@@]1(C)CC(=O)[C@]2(O)[C@@]3(C)[C@@H](O)CCC(C)(C)[C@@H]3[C@H](O)[C@H](OC(C)=O)[C@@]2(C)O1
inactive: [1] | [2] | [3] | [4]
active: [5] 0.983 µM

O=C1CCCCCCCCCCCN1
inactive: all assays above

O=C1CCCCCCCCCCC1
not listed: [6] | [9]
inactive: all other assays above

CC(=O)C(C)C
inactive: [1] | [2] | [3] | [4]

CCCCCCCOC(=O)c1ccc(O)cc1
active: [6] 39.4 µM | [4] 46 µM
inactive: [1] | [2] | [3] | [5]

O=c1c(O)c(-c2ccc(O)cc2O)oc2cc(O)cc(O)c12
not listed: [7] | [8] | [9]
inactive: all other assays above

CCOC(=O)C1=NN(c2ccc(Cl)cc2Cl)C(C)(C(=O)OCC)C1 (centres undefined)
not listed: [5] | [9]
inactive: all other assays above

CCC1COC(=O)O1 (centres undefined)
inactive: [1] | [2] | [3] | [4]

CCCCCCCCCCCC(=O)N(C)CC(=O)O
active: [6] 97.5 µM
not listed: [5] | [9]
inactive: all other assays above

CC1(C)CC(O)CC(C)(C)N1[O]
active: [6] 26.6 µM
not listed: [5] | [9]
inactive: all other assays above

COC(=O)c1ccccc1C
not listed: [7] | [8] | [9]
inactive: all other assays above

CCOC(=O)C1=NOC(c2ccccc2)(c2ccccc2)C1
active: [6] 65.1 µM
not listed: [9]
inactive: all other assays above

CC(C)c1cccc(C(C)C)c1N
inactive: all assays above
